D3 antag – qHTS of D3 Dopamine Receptor Antagonist: qHTS. D(3) dopamine receptor (Homo sapiens), P35462. D3R cells, DiscoveRx beta-arrestin luminescence, antagonist mode; active compounds read low. max response, negative = inhibition, %. hit rate 2.5% among 360,000. AID 652054, 2013; in the data active = max response below about -50%; inconclusive = no clear call, values can overlap the other calls; note: % is set by controls: 0 for no effect and ±100 for the full control effect
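Cells plated overnight at 1500 cells/well, then exposed to library compounds with dopamine controls for 90 minutes at 37 degrees C. DiscoveRx reagent added for 30–60 minutes at room temperature; luminescence read, quantitative HTS format.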
TRPML1 blocker – qHTS for Inhibitors of the Human Mucolipin Transient Receptor Potential 1 (TRPML1); TRPML1-inducible cells, Ca2+ dye fluorescence, FDSS; active compounds read low; inhibition of EC80 agonist-evoked calcium signal; AID 624415, 2012; hit rate 0.02% among 390,000; Mucolipin-1 (Homo sapiens), Q9GZU1; activity change, negative = inhibition, % (concentration not given with the values); in the data active = activity change below about -50%; inconclusive = between about -30% and that limit;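 note: stimulus is agonist 54-4 at its EC80 concentration; % is set by controls: 0 for no effect and ±100 for the full control effect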
Target sequence (Q9GZU1 whole entry, looked up): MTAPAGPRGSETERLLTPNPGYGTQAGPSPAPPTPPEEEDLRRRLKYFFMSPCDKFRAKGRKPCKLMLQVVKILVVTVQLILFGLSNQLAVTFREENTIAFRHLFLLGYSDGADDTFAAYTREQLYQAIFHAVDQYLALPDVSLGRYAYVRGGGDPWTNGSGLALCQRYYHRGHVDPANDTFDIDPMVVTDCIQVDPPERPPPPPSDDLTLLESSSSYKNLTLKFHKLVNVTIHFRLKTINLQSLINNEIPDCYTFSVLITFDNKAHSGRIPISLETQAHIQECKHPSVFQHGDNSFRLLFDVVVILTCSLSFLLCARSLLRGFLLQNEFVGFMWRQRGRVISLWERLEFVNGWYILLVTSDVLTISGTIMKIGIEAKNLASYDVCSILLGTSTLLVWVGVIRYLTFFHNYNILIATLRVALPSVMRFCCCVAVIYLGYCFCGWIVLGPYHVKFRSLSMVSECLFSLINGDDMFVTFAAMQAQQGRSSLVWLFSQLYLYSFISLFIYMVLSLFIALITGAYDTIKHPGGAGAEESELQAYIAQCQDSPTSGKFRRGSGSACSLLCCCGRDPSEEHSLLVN
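TRPML1-DL cells, Tet-induced overnight (~16 h, 37 °C) at 1,500 cells/well, were loaded with Ca8 no-wash dye plus quencher for 45-90 min at room temperature. Compounds were pinned during FDSS kinetic reading; agonist 54-4 at EC80 (4 uM final) then added.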
DRD3 agonist – qHTS of D3 Dopamine Receptor Agonist: qHTS; D3R DiscoveRx beta-arrestin cells, luminescence, 90 min; max activation, %; hit rate 0.58% among 410,000; in the data active = max activation above about 30%; note: 0% is about no effect
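Agonist mode: compounds and dopamine controls were applied to plated cells for 90 min at 37 degrees C after an overnight attachment at 1500 cells/well. Luminescent read-out followed 30 - 60 minutes at room temperature with DiscoveRx detection reagent.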
TRPML1 ag – qHTS for Agonists of the Human Mucolipin Transient Receptor Potential 1 (TRPML1). TRPML1-expressing cells, Ca2+ dye fluorescence, FDSS. activation, % (no concentration beside the values). hit rate 0.12% among 410,000. AID 624414, 2012; in the data active = activation above about 50%; inconclusive = mostly about 30% to 49%; note: 0% is about no effect
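TRPML1-DL cells, Tet-induced overnight (~16 h, 37 degrees C), loaded 45-90 min at room temperature with Ca8 no-wash calcium dye plus quencher. FDSS fluorescence: 10 s baseline, compound pin-transfer, 110 s agonist read, then EC80 54-4 (4uM final) and 110 s antagonist read.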
* = called active by the depositor; ? = inconclusive; . = not tested or not shown. The list is not random: actives were taken first. Their share in the collection is about 2.9%.

SMILES	D3 antag	TRPML1 blocker	DRD3 agonist	TRPML1 ag
CCC(C)(C)C1CCc2[nH]nc(C(=O)NCc3ccc(Cl)cc3)c2C1 (stereo not given)	-75*	-5	0	0
CC(C)Oc1ccc(CNC(=O)c2ccc3nc(Cc4ccccc4)oc3c2)cc1	.	-12	6	3
CN(C)/C=C1\C=C2C(=O)c3ccccc3N2C1=O	14	?	5	57*
CCOC(=O)c1cnc2ccccc2c1Nc1cccc(OC)c1	.	-5	5	0
CN(C)c1ccc(C=O)cc1[N+](=O)[O-]	.	.	.	0
S=c1[nH]nc(-c2n[nH]c3c2CCC3)n1/N=C/C=C/c1ccccc1	-115*	22	-6	0
Cc1ccc2nc(SC(Cc3cc(Cl)ccc3Cl)C(=O)O)[nH]c2c1 (stereo not given)	.	-13	0	-1
O=C1CCCN1CCCNc1nc(NCc2cccs2)nc2ccsc12	3	.	-2	57*
CCN(Cc1nc2ccccc2c(=O)[nH]1)C(=O)c1cc(C2CC2)nn1-c1ccccc1	2	3	5	1
CC(C)(C)c1ccc(-n2nc(C#N)c(Cl)cc2=O)cc1	-95*	1	-9	1
Cc1c(C(=O)NCC(c2ccco2)N2CCCC2)sc2ccccc12 (stereo not given)	-64*	22	-24	-1
CCc1ccc(C(=O)c2cn(CC(=O)Nc3ccc(C)c(C)c3)c3ccccc3c2=O)cc1	.	-9	10	2
CCC(=O)Nc1cc(NC(=O)CSc2ncc(-c3ccc(F)cc3)n2Cc2ccco2)ccc1C	-60*	4	1	0
O=C(NCCN1CCN(c2ccccc2F)CC1)C1CCCN(S(=O)(=O)c2cnc[nH]2)C1 (stereo not given)	-56*	-7	27	0
O=S1(=O)C=C[C@@H](COCc2ccccc2)N1Cc1ccc(Br)cc1	-51*	2	-10	2
COc1ccc(CN2CC[C@H]3C=CC[C@@H](C(=O)Nc4nccs4)[C@H]3C2=O)cc1OC	.	.	.	-1
Cc1nnc(SCC(=O)NC(=O)Nc2ccc3c(c2)OCCO3)s1	-70*	41	-11	-1
COc1ccccc1/C=C/C=N/n1c(COc2ccccc2)n[nH]c1=S	-86*	-8	-6	2
COc1ccc2c(c1OC)C(=O)N1c3ccccc3C(=O)N(Cc3ccco3)C21 (stereo not given)	.	.	.	-1
COc1ccc(S(=O)(=O)N(CCCN2CCOCC2)Cc2cccc(OC)c2OC)cc1	-76*	8	-12	-1
O=C(CCCn1ccc2cc(S(=O)(=O)N3CCCC3)ccc21)NCc1ccc(Cl)cc1	.	22	0	-1
Cc1cccc(OCC(O)CN2CCN(c3ccccn3)CC2)c1C (stereo not given)	-21	-2	68*	-1
COc1ccc(CCNC(=O)Cn2cc(S(=O)(=O)Cc3ccccc3F)c3ccccc32)cc1OC	.	5	2	1
COc1ccccc1N=Nc1ccc(O)c2ncccc12	-90*	-19	-17	2
CCN(Cc1cnn(C)c1)Cc1nc(Cc2ccccc2Cl)no1	-11	34	42*	0
SMILES	D3 antag	TRPML1 blocker	DRD3 agonist	TRPML1 ag
CN(Cc1nc2ccccc2c(=O)[nH]1)C(=O)c1cc(C2CC2)nn1-c1ccccc1	-60*	8	2	0
O=C(O)/C=C/c1ccc2ccccc2c1	.	.	.	-1
COc1cc(C(=O)NC(=S)Nc2ccc(Cl)c(C(=O)O)c2)cc(OC)c1OC	-89*	31	-12	0
S=C(c1ccc(Cl)cc1)N1CCN(Cc2ccccc2)CC1	-69*	-4	-24	0
C[N+]1(C)CCN(CC(O)(c2ccccc2)C2CCCCC2)CC1 (stereo not given)	.	.	-29	.
COc1ccccc1S(=O)(=O)Cc1ccc(C(=O)NCc2ccc(Cl)cc2)o1	.	-1	2	0
Oc1ccc(C[C@H]2CNCCN2CCCCC2CCCCC2)cc1	-21	13	-9	0
COc1ccccc1OCCCSc1nc(-c2ccc(C(C)(C)C)cc2)nc2cc(=O)[nH]n12	.	-7	31*	1
COc1ccccc1C(=O)N1CCC(c2noc(-c3ccc(S(=O)(=O)N4CCCC4)cc3)n2)CC1	.	-14	9	0
CCCCCCCCN1C(=O)[C@H](CC(=O)NCc2cccs2)C[C@@]2(C(=O)OC)CC(C)(C)CC=C12	42	.	44*	.
CCOc1ccc(N(CC)S(=O)(=O)N2CCCC(C(=O)NCc3ccccc3OCC)C2)cc1 (stereo not given)	.	-20	-11	1
CCCC(=O)OCc1cnc(C)c2oc(=O)c(C(=O)Nc3ccc(F)cc3C)cc12	.	11	6	0
COc1cc(C(=O)Oc2c(CN3CCOCC3)cc(Cl)c3cccnc23)cc(OC)c1OC	-111*	-8	-38	-1
O=C(Nc1cc(Cl)cc(Cl)c1)c1ccc(F)c(S(=O)(=O)N2CCCCCC2)c1	.	70	-10	2
O=C(CCC(=O)Nc1ccccc1)NNC(=O)CCc1ccccc1	8	-8	-2	0
N#C/C(=C1\SCC(c2ccccc2Cl)S1)n1ccnc1 (stereo not given)	.	.	10	.
c1ccc(CCCCNCC2COc3ccccc3O2)cc1 (stereo not given)	-91*	18	-8	1
O=C(Nc1ccc(OCc2cc(=O)n3ccccc3n2)cc1)c1ccccc1Cl	.	28	-9	0
CN1CCN(Cc2nc(Cc3ccccc3)no2)CC1c1ccccc1 (stereo not given)	3	0	-6	0
CCN(CC)c1ccc2c(C)c(CN3CCOCC3)c(=O)oc2c1	-75*	10	-6	3
Cn1c(CCN2CCN(c3ccccn3)CC2)nc2cc(NS(=O)(=O)c3ccc(Cl)cc3)ccc21	-69*	12	-10	1
O=C(Nc1ccc(Cl)c(C(F)(F)F)c1)NC1CC2CCCC(C1)N2Cc1ccccc1 (stereo not given)	-84*	5	-19	2
O=S(=O)(c1ccc(Cl)cc1)N(CCCN1CCOCC1)Cc1cccs1	-80*	9	-7	0
COc1ccc([C@H]2CC(=O)C=C(c3cccc(CO)c3)C2)cc1OC	31	-3	8	1
Cc1nnc(NC(=O)Oc2ccccc2)s1	-16	9	-21	0
SMILES	D3 antag	TRPML1 blocker	DRD3 agonist	TRPML1 ag
Cc1ccc(S(C)=O)cc1-n1c(=O)n(Cc2ccccc2)c(=O)c2[nH]cnc21 (stereo not given)	-104*	41	-31	0
CN(CC(=O)NCCc1ccccc1)S(=O)(=O)c1ccc(Br)s1	-78*	-19	-30	-1
Cc1ccccc1-n1c(SCC(=O)NCC2CCCO2)nc2c([nH]c3ccccc32)c1=O (stereo not given)	-82*	1	-23	0
CCOC(=O)CC(S(=O)(=O)c1ccccc1)S(=O)(=O)c1ccccc1	-95*	-10	-13	2
Cc1ccc(Cn2c(=O)n(CCCCC(=O)NCCc3ccc(Cl)cc3)c(=O)c3ccccc32)cc1	.	8	1	2
Nc1[nH]c(=S)nc2nnsc12	.	.	.	0
CC(=O)n1cc([C@H]2C=C(C(N)=O)O[C@@H](OCc3ccc(CO)cc3)C2)c2ccccc21	66	-9	36*	8
